SMILES strings stand for the structures. This is part of a sample that, as a whole, favours compounds with a hit. Of some 83,000 tested, about 20% had one in any assay.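 Results are percent growth after 48 hours of single-concentration exposure. 100 means growth as in untreated cells, lower positive values show inhibition; negative values down to -100 show cell death.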 Values without a mark were called inactive. Activity calls are given as the source filed them. Rule for the calls: active = growth percent below 10; inactive = the rest.

The results in this text go back to PubChem BioAssay (NCI).

What all share (assay): NCI-60 one-dose screen, 48 h (100 = growth as untreated, 0 = no growth, -100 = all killed)
Holding throughout (conditions): 10 µM unless noted

For assay [1], the system named is SK-MEL-2 melanoma.
Assay [2] deals with EKVX NSCLC.
The test system of assay [3] is SN12C renal.
Assay [4] relates to UO-31 renal.
Assay [5] relates to TK-10 renal.
The subject of assay [6] is ACHN renal.
In assay [7] the test system is CAKI-1 renal.
In assay [8] the test system is A498 renal.
In assay [9] the test system is CCRF-CEM leukemia.
In assay [10] the test system is MOLT-4 leukemia.
Assay [11] concerns SR leukemia.
In assay [12] the test system is RPMI-8226 leukemia.
Assay [13] relates to OVCAR-8 ovarian.
Assay [14] relates to OVCAR-5 ovarian.
Assay [15] has as its system OVCAR-4 ovarian.
Assay [16] relates to IGROV1 ovarian.
For assay [17], the system named is OVCAR-3 ovarian.
Assay [18] has as its system HS 578T breast.
The test system of assay [19] is NCI/ADR-RES ovarian.
Assay [20] concerns SK-OV-3 ovarian.

Consider `CC(C)[C@@H]1CC[C@]2(C(=O)NCCCCN=C(N)N)CC[C@]3(C)[C@H](CC[C@@H]4[C@@]5(C)CCC(=O)C(C)(C)[C@@H]5CC[C@]43C)[C@@H]12`, for which the growth in [1] is 83.3%; in [2], 81.5%; in assay [3], 60.7%; in assay [4], 82.6%; in [5] it was 88.7%; in [6] it was 79.6%. Also, the growth in assay [7] was 96.7%; in assay [8], 111%; in assay [9], 37.6%; in assay [10], 38.6%; in assay [11], 33.6%; in assay [12], 36.3%. Also, the growth in [13] was 70.2%; in assay [14], 97.4%; in assay [15], 84.3%; in assay [16], 25.6%; in assay [17], 55.4%; in assay [18], 73%. Besides, the growth in assay [19] was 101%.

As for `CCOC(=O)/C=C/C(=O)[C@H](CC(C)C)NC(=O)[C@H](Cc1ccccc1)NC(=O)OCc1ccccc1`, the growth in [1] is 99.8%; in assay [2], 100%; in assay [3], 57.2%; in assay [4], 44.7%; in assay [5], 50.1%; in assay [6], 47.5%. Besides, the growth was 74.8% in [7]; 77.6% in assay [8]; -18.5% (active) in assay [9]; 0.254% (active) in [10]; -8.81% (active) in assay [11]; -19.9% (active) in [12]. Moreover, the growth is 72.8% in assay [13]; 90.8% in assay [14]; 91.9% in assay [15]; 75.6% in assay [16]; 30% in assay [17]; 93.4% in assay [18]. Moreover, the growth in [19] was 89.6%.

For the molecule `C=C1C(=O)O[C@H]2[C@H]1CC/C(Cn1cc(Cn3ccc4ccccc43)nn1)=C\CC[C@@]1(C)O[C@@H]21`, the growth in [1] is 61.5%; in assay [2], 58.6%; in [3], 39.8%; in assay [4], -77.2% (active); in assay [5], 16.8%; in assay [6], -52.9% (active). Besides, the growth in assay [7] is 18.3%; in assay [8] it was 74.3%; in assay [9] it was -18.6% (active); in [10], -8.31% (active); in assay [11], -18.4% (active); in assay [12] it was -34.6% (active). Further, the growth in [13] was 11%; in assay [14] it was 71.5%; in [15] it was 45.4%; in assay [20], 101%; in [16], 47.8%; in [18], 69.4%. In addition, the growth in assay [19] is 77.9%.

Consider `C=C1CC2(OC1=O)C(=O)N(CCCCCCCCCCCCN1C(=O)C3(CC(=C)C(=O)O3)c3ccccc31)c1ccccc12` (configuration not stated), for which the growth was 73.3% in [1]; 98% in [2]; 53.1% in assay [3]; 76.6% in [4]; 96.1% in [5]; 97.8% in assay [6]. Also, the growth in assay [7] was 80.2%; in assay [8] it was 59.5%; in assay [9], 4.77% (active); in [10], 2.36% (active); in [11] it was 2.62% (active); in assay [12] it was 3.98% (active). Moreover, the growth is 57% in assay [13]; 99.9% in assay [14]; 88.9% in assay [15]; 105% in assay [20]; 64.8% in assay [16]; 91.1% in assay [18]. The growth in assay [19] is 83.2%.

Consider `Nc1ccc2c(c1)C(=O)NC2=O`, for which the growth was 117% in assay [1]; 112% in [2]; 94.9% in assay [3]; 70.8% in [4]; 118% in assay [5]; 99.3% in [6]. Further, the growth in assay [7] is 99.6%; in [8] it was 119%; in assay [9], -49.6% (active); in [10], 105%; in [11] it was 40.7%; in assay [12], 84.1%. The growth is 106% in assay [13]; 92.8% in assay [14]; 82.8% in [15]; 100% in [20]; 113% in assay [16]; 93.5% in [18]. Also, the growth in assay [19] was 95.2%.

`CN1CCN(Cc2ccc(NC(=O)c3[nH]ncc3Nc3ncnc4[nH]ccc34)cc2)CC1`: the growth in assay [1] was -12.3% (active); in [2], 13%; in [3], 13.3%; in assay [4], 3.55% (active); in assay [5], -61.8% (active); in assay [6], 5.97% (active). Also, the growth in assay [7] was -1.63% (active); in [8], -59% (active); in assay [9] it was 4.71% (active); in assay [10], -20.9% (active); in assay [11], -17% (active); in assay [12], -10.4% (active). For the same molecule, the growth in [13] is 6.62% (active); in assay [14] it was 11.6%; in assay [15], -21.7% (active); in [16], 16.4%; in assay [17], -57.6% (active); in assay [18], -3.22% (active). Further, the growth in [19] was 71.2%.

Turning to `O=[N+]([O-])c1cccc(-c2nc3sccn3c2-c2ccnc(NCCCNS(=O)(=O)c3ccc(F)cc3)n2)c1`, the growth in assay [1] is -15.9% (active); in assay [2], 18.3%; in [3] it was 10.6%; in [4], -26.8% (active); in [5] it was 44.6%; in assay [6], 5.38% (active). Also, the growth in assay [7] is 9.79% (active); in assay [8] it was 29.7%; in [9] it was 1.95% (active); in assay [10] it was -18.2% (active); in assay [11] it was 9.01% (active); in assay [12], -29.7% (active). For the same molecule, the growth in assay [13] is 3.44% (active); in assay [14], 59.1%; in assay [15], -5.32% (active); in [20], 37.1%; in assay [16], 5.03% (active); in assay [18], 22.2%. In addition, the growth in [19] is -15.5% (active).

`O=C(O)c1ccccc1Nc1cccc(S(F)(F)(F)(F)F)c1`: the growth is 83.6% in [1]; 99.3% in [2]; 96.4% in assay [3]; 85.6% in [4]; 87.8% in assay [5]; 98.4% in [6]. Also, the growth was 94.6% in assay [7]; 95.1% in assay [8]; 98.4% in assay [9]; 88.1% in assay [10]; 99.1% in [11]; 100% in [12]. Besides, the growth is 98.9% in assay [13]; 102% in assay [15]; 87.4% in assay [20]; 99.8% in assay [16]; 95% in [17]; 99.2% in assay [18]. The growth in assay [19] is 106%.
